The sample as a whole holds a higher share of hits than the screen did.
ALOX12 inh = inhibitors of human 12S-lipoxygenase ALOX12 | AID 1671190 | P18054 | 580,000 tested, 1.1% active | Potency, µM (series often up to 108 µM), inactives show at the highest dose activity change, negative = inhibition, actives largely listed as inhibitors | purified 12hLO, xylenol orange hydroperoxide absorbance; further: potency means the concentration at half of the fitted maximal effect
Target sequence (P18054 whole entry, looked up): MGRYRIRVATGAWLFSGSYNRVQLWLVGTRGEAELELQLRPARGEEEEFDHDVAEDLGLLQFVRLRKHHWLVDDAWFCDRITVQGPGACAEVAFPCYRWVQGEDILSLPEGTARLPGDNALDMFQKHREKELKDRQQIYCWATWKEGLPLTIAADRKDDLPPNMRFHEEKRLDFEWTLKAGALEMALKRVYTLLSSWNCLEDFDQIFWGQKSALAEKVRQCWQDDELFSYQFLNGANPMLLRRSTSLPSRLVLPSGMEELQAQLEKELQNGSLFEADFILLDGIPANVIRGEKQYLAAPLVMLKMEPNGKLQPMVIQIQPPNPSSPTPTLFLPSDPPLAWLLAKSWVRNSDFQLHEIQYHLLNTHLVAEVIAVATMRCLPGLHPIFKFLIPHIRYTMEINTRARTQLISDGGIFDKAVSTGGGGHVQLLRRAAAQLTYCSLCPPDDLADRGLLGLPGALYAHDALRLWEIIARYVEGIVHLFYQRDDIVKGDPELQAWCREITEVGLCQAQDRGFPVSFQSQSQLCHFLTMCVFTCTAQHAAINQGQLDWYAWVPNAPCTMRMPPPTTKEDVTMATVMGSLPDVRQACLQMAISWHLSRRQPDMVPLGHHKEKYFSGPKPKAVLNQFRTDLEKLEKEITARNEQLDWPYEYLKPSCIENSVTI
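Purified human 12hLO (150 nM final) in 25 mM Hepes, 0.01% Triton X-100, pH 7.0 was preincubated 15 min at room temperature with compound. Then 40 uM arachidonic acid was added, 30 min. Hydroperoxide was read by Fe-XO absorbance ratio 573/405 nm.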
IL-1B inflam inh = inflammasome signaling inhibition, IL-1 beta readout; THP-1 LPS/ATP IL-1B secretion, AlphaLISA, 16 h; hits give low values; activity change, % at 57.5 µM; 360,000 tested, 4.7% active; AID 743279; in the data active means activity change below about -50%; inconclusive means mostly about -30% to -49%
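THP-1 cells pretreated 1 hr with compounds (up to 57.5 uM final), then stimulated with LPS (250 ng/mL final) plus ATP (1.25 mM final); secreted IL-1B measured by AlphaLISA after 16 hr, decreased signal indicating inhibition.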
TDP1 cell CPT = growth inhibition of DT40 Tdp1-/-;hTDP1 cells with camptothecin (screen for TDP1 inhibitors); chicken DT40 Tdp1-/-;hTDP1 cells + 20 nM CPT, ATP luminescence, 48 h; Potency, µM (series often up to 46.2 µM), without a hit: at the highest dose activity change, negative = growth inhibition, hits mostly inhibitors; 420,000 tested, 12% active; further: potency means the concentration at half of the fitted maximal effect; nearly all actives have a fitted effect of over 55% in size
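Cell growth measured by CellTiter-Glo luminescence after a minimum 48 h, 37 C compound exposure with 20 nM CPT in Tdp1-knockout DT40 cells stably expressing hTDP1, seeded 400/well; qHTS titration format.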
HT1080-NT tox = kills 2HG-producing HT-1080-NT fibrosarcoma cells. HT-1080-NT fibrosarcoma viability, CellTiter-Glo ATP luminescence, 48 h. Potency, µM (titrated, usually from 46.1 µM), for the others: top-dose activity, negative = less viability, usual class: cytotoxic. 360,000 tested, 1.6% active. AID 686970;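 further: NT is the 2HG producing partner of a matched IDH1 knockdown line; potency means the concentration at half of the fitted maximal effect; 0% = DMSO-treated cells and -100% = media-only wells without cells; nearly all actives have a fitted effect of over 55% in size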
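Toxicity toward the 2HG-producing NT line was scored as %Activity, normalised to DMSO and no-cell wells, from CellTiter-Glo luminescence after 48 hours' treatment.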
HT1080 IDH1KD tx = toxicity to HT-1080 IDH1 knockdown cells (counter line). 360,000 tested, 2% active. Potency, µM (series often up to 46.1 µM), for inactives: at the highest dose activity, negative = toxicity, actives largely listed as cytotoxic. HT-1080 IDH1 knockdown viability, ATP luminescence, 48 h. AID 686971;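 further: potency means the concentration at half of the fitted maximal effect; 0% = DMSO wells and -100% = cell-free medium wells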
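In this qHTS, HT-1080 cells depleted of IDH1 are exposed for 48 h at 37 °C to compound titrations. Toxicity is scored from CellTiter-Glo luminescence, with DMSO as full viability and medium alone as none.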
DT40 TDP1 no CPT = qHTS for Inhibitors of human tyrosyl-DNA phosphodiesterase 1 (TDP1): qHTS in cells in absence of CPT; AID 686978, 2013; Potency, µM (titrated, usually from 46.2 µM), without a hit: at the top dose activity change, negative = growth inhibition, actives largely listed as inhibitors; DT40 Tdp1-/- hTDP1 cells, no CPT, ATP luminescence, 48 h; 420,000 tested, 15% active; further: potency means the concentration at half of the fitted maximal effect; nearly all actives have a fitted effect of over 55% in size
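Chicken DT40 Tdp1-/- cells complemented with human TDP1, screened without camptothecin (DMSO vehicle only), 400 cells/well. Compounds pin-transferred, cells incubated at 37 °C for at least 48 hr. Growth read as ATP-dependent luminescence (CellTiter-Glo, 30 min at RT).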
Active calls of the source: *; i = inactive; ? = inconclusive; nt = not tested or not shown; ! = not active in a repeat; [ ] = dose if it differs, or a comment. Unless noted, the call rests on the fitted dose curve; in most records, active means well fitted curve in the direction sought with a large enough effect; inconclusive means small, poorly fitted or top-dose-only effect, or another doubt; inactive means no such curve, though single readings can be large; an effect the other way counts as inactive or inconclusive. Unless noted, on the % scale 0 is the no-effect control and ±100 the full control effect.

SMILES	ALOX12 inh	IL-1B inflam inh	TDP1 cell CPT	HT1080-NT tox	HT1080 IDH1KD tx	DT40 TDP1 no CPT
CC[N+](C)(CC)CCCOC(=O)C1(c2ccccc2)CCCC1	20µM*	nt	nt	nt	nt	nt
COc1ccc(OC)c(NC(=O)CC2SC(=Nc3ccccc3)N(CCc3ccccn3)C2=O)c1 (stereo not given)	20.3%	?	23.1µM*	-16.7%	-18.9%	?
COc1ccc(-c2c(-c3ccccc3)c(C(=O)C(=O)NCCCN(C)C)n3ccc4cc(OC)c(OC)cc4c23)cc1OC	?	-27.7	3.26µM*	?	?	18.4µM*
CCCc1cc(=O)oc2cc(OCC(=O)NCc3cccnc3)ccc12	7.2%	nt	nt	nt	nt	nt
COCCOc1ccc2c(n1)CCN(C(=O)CC(C)C)C2	41.4%	nt	nt	nt	nt	nt
Cc1cccc(OCCSc2nc3ncnc(N)c3[nH]2)c1	-6.3%	5.5	?	0.1%	-11.1%	-27.3%
O=C(NCCc1nc2ccccc2[nH]1)/C(=C/c1ccc2c(c1)OCO2)NC(=O)c1ccc(Cl)cc1Cl	-16.6%	-99.0*	?	?	?	?
CCN(Cc1ccccc1)C(=O)c1c(-c2ccccc2Cl)noc1C	11.9%	27.6	?	-0.2%	7.3%	11.6µM*
CN(C1CCCCC1)S(=O)(=O)c1ccc2c(c1)c(=O)c(C(=O)NCCc1ccccc1)cn2C	?	nt	-16.3%	nt	nt	?
COc1cc(Br)cc(C=Nc2cccc(C(F)(F)F)c2)c1O	-21.3%	-50.3*	?	-15.8%	?	?
COc1ccc(-c2cc(C(F)(F)F)nc(S(=O)(=O)CCCC(=O)Nc3cccc(O)c3)n2)cc1OC	-11.3%	-145.7*	3.66µM*	18.4µM*	11.6µM*	4.11µM*
Cc1nn2c(N3CCCC3)c3c(nc2c1-c1ccccc1)CCC3	-18.1%	16.0	?	5.2%	-1.8%	?
CN(Cc1ccsc1)C(=O)CC1CCCC1	11.9%	nt	nt	nt	nt	nt
COc1ccc(-c2noc(-c3cccnc3N3CCN(c4ccc(OC)cc4)CC3)n2)cc1	-20.2%	nt	14.6µM*	nt	nt	8.2µM*
Cc1cc2nc(N3CCN(C(=O)c4ccco4)CC3)sc2cc1C	-28.1%	-13.8	?	-26.5%	-23.6%	20.6µM*
COc1ccccc1N1CCN(Cc2nc(-c3cc(OC)c(OC)c(OC)c3)no2)CC1	3.2%	nt	23.1µM*	nt	nt	18.4µM*
N#C/C(=C/c1ccc(F)cc1)S(=O)(=O)c1ccccc1	0.0%	nt	0.4%	9.5%	13.8%	-4.4%
COc1ccc(/C=C2\C(=O)ON=C2c2ccccc2)cc1	?	?	?	-1.5%	-12.8%	20.6µM*
O=C(c1cc(-c2ccc(Cl)cc2)nc2ccccc12)N1CCC1	13.8%	-7.0	18.4µM*	-6.2%	-13.2%	16.4µM*
O=C(NCCc1nc2ccccc2[nH]1)/C(=C/c1ccco1)NC(=O)c1ccccc1Br	-5.1%	37.7	?	2.9%	8.5%	?
CCCCN(C(=O)c1ccc(-c2ccc(Cl)cc2)o1)c1c(N)n(CCC)c(=O)[nH]c1=O	15.8µM*!	-28.2	-8.1%	-0.4%	-2.7%	-7.3%
CCn1c(NCc2cc(OC)c(OC)c(OC)c2)nc2ccccc21	-2.4%	24.2	?	-3.8%	-6.6%	-86.7%
O=C(OCC(=O)N1CCN(c2ccccc2)CC1)c1ccc(O)cc1O	-1.3%	32.2	-14.9%	-16.1%	-1.6%	-9.6%
Cc1c(C(=O)OCC2CCCCC2)[nH]c2c1C(=O)CC(c1ccc(Cl)cc1)C2 (stereo not given)	-7.3%	nt	-12.6%	nt	nt	-4.4%
CC1=C(C(=O)OC(C)(C)C)C(c2ccc(Cl)cc2)NC(=O)N1 (stereo not given)	-25.9%	nt	nt	nt	nt	nt
SMILES	ALOX12 inh	IL-1B inflam inh	TDP1 cell CPT	HT1080-NT tox	HT1080 IDH1KD tx	DT40 TDP1 no CPT
CSc1ccc(CCNC(=O)CCCn2nc(C)c3sc4ccccc4c3c2=O)cc1	-8.4%	nt	14.6µM*	nt	nt	?
CC(C)Oc1ccc(NC(=O)CCC(=O)O)cc1	-0.2%	-0.9	-5.3%	4.0%	-1.6%	0.9%
COc1ccc(C2=C/C(=C\c3ccc(OC(C)=O)cc3)C(=O)O2)cc1	-16.5%	-7.3	-19.9%	10.6%	9.5%	-21.2%
CN(CC(=O)Nc1ccc(Cl)cc1)C(=O)c1sccc1-c1ccccc1	-15.5%	-13.3	20.6µM*	1.8%[9.24 µM]	-29.8%	?
COC(=O)N(C)C1CCc2ccccc21 (stereo not given)	22.6%[176 µM]	nt	nt	nt	nt	nt
CC(C)(O)C#Cc1cccc(-c2nc(C(=O)NCCCN3CCOCC3)cc3c2[C@H](CCO)N(S(=O)C(C)(C)C)C3)c1 (stereo not given in full)	?	-9.0	-12.6%	23.9%	10.7%	-5.4%
CC(C(=O)Nc1cccc(Cl)c1)N1CCN(C(=O)C2CC2)CC1 (stereo not given)	-16.4%	nt	nt	nt	nt	nt
Cc1cc(OC(=O)c2ccccc2F)cc(OC(=O)c2ccccc2F)c1	-19.3%	nt	nt	nt	nt	nt
O=C(Nc1ccccn1)c1c(O)c2cccc3c2n(c1=O)CCC3	i	19.0	14.6µM*	2.1%	5.9%	14.6µM*
CN1[C@@H](CCC(=O)NCc2ccccc2)CNC(=O)[C@@H]2[C@H]1CCN2Cc1cccc(Cl)c1	16.1%	nt	nt	nt	nt	nt
CN1/C(=C\C=[N+](C)c2ccccc2)C(C)(C)c2ccccc21	?	-95.0*	1.16µM*	7.08µM*	?	1.3µM*
COc1ccc(NC(=O)c2ccc(NC(=O)CN(C)CC(=O)Nc3c(C)cccc3C)cc2)cc1	-6.6%	-11.6	?	-1.9%	-6.1%	?
C=CCn1c(SCC(=O)c2cc(C)n(C(C)COC)c2C)nc2sc(C)c(C)c2c1=O (stereo not given)	-12.0%	-1.5	?	-28.1%	?	18.4µM*
O=C(Oc1ccccc1)N1CCC2(CC1)CN(c1ncccn1)C2	2.7%[57.4 µM]	nt	?	nt	nt	?
COCC(C)n1c(SCC(=O)Nc2cccnc2Cl)nc2ccccc2c1=O (stereo not given)	-11.1%	-15.1	3.5%	-0.2%	-8.0%	?
COc1ccc2[nH]c3c(N4CCN(Cc5ccc6c(c5)OCO6)CC4)ncnc3c2c1	360.2%	?	14.6µM*	20.6µM*	?	23.1µM*
O=C1CCC[C@H]2[C@@H](Cc3ccccc3)[C@H](NCc3ccccc3)CC[C@]23CCCN13	-7.9%	nt	nt	nt	nt	nt
CC(C)(C)C1CCC(=NNc2ccc(S(N)(=O)=O)cc2[N+](=O)[O-])CC1 (stereo not given)	-26.0%	-87.1*	16.4µM*	?	18.4µM*	20.6µM*
Nc1ccc2cccc(O)c2c1	-13.1%	20.3	?	-19.3%	-6.7%	13µM*
N#Cc1ccccc1S(=O)(=O)N1CCC(C(=O)NCCc2cccs2)CC1	34.7%	nt	nt	nt	nt	nt
O=[N+]([O-])c1ccc(C2=Nn3c(Cn4nnc5ccccc54)nnc3SC2)cc1	-14.1%	-9.4	20.6µM*	-3.9%	5.4%	16.4µM*

Source: PubChem BioAssay
